Screening data from PubChem.
Pol kappa inh: qHTS for Inhibitors of Polymerase Kappa; purified Pol kappa, fluorescent DNA synthesis assay, 10 min; AID 588579, 2011; Potency, µM (doses to about 107 µM), inactives show at the top dose activity, negative = inhibition, actives largely listed as inhibitors; actives 0.53% (n = 400,000); further: on the % scale 0 is the no-effect control and ±100 the full control effect
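Inhibition of 10 nM Pol kappa is measured by a fluorescent read-out at 0 and 10 min following addition of 50 nM substrate (final), with a 15-min room-temperature compound preincubation.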
Pol eta inh: qHTS for Inhibitors of Polymerase Eta | recombinant Pol eta, fluorescent DNA replication assay | Potency, µM (doses to about 114 µM), inactives show at the top dose activity change, negative = inhibition, usual class: inhibitors | actives 1.2% (n = 390,000); further: on the % scale 0 is the no-effect control and ±100 the full control effect
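Pol eta at 10 nM preincubated with compounds 15 min at room temperature; reaction started with fluorescent substrate (50 nM final) and read kinetically at 0 and 10 min.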
L3MBTL1 block: qHTS Assay for the Inhibitors of L3MBTL1. Lethal(3)malignant brain tumor-like protein 1 (Homo sapiens), Q9Y468. AlphaScreen L3MBTL1–H3K9me1 peptide binding. Potency, µM (doses to about 57.1 µM), inactives show top-dose activity, negative = inhibition, most hits filed as inhibitors. actives 0.66% (n = 230,000). AID 485360, 2010; further: on the % scale 0 is the no-effect control and ±100 the full control effect; nearly all actives have a fitted effect of over 60% in size
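AlphaScreen proximity signal between nickel-chelate acceptor and streptavidin donor beads (final 10 ug/mL) reports binding of 50 nM L3MBTL1 to 75 nM biotin-H3 K9me1 peptide; complex incubated with compounds 30 min at room temperature; cefsulodin titration as control.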
POLI inh: qHTS for Inhibitors of Polymerase Iota. Pol iota fluorescent replication assay, 10 min. Potency, µM (titrated, usually from 115 µM), for inactives: at the top dose activity, negative = inhibition, usual class: inhibitors. actives 1% (n = 390,000)
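Pol iota at 10 nM preincubated 15 min with compounds at room temperature; reaction started with fluorescent substrate, 50 nM final. Fluorescence read kinetically at 0 and 10 min; buffer-only wells as negative control.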
Pol beta inh: qHTS Assay for Inhibitors of DNA Polymerase Beta; P06746; Pol beta primer extension/strand displacement, fluorescence kinetic; Potency, µM (titrated, usually from 114 µM), inactives show top-dose activity change, negative = inhibition, usual class: inhibitors; actives 1.3% (n = 340,000); AID 485314, 2010; further: on the % scale 0 is the no-effect control and ±100 the full control effect
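Pol beta (10 nM) was preincubated with compound for 15 min at room temperature. The reaction was then started with 50 nM substrate and read immediately and after a further 10 min at room temperature.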
Numbers without * were called inactive; ? = inconclusive; nt = not tested or not shown; [ ] = another dose, or the depositor's remark. Hits are enriched below; roughly 2.4% of the tested compounds scored in any of these assays. The call rests on the fitted dose curve; in most records, active means well fitted curve in the direction sought with a large enough effect; inconclusive means small, poorly fitted or top-dose-only effect, or another doubt; inactive means no such curve, though single readings can be large; an effect the other way counts as inactive or inconclusive. Potency means the concentration at half of the fitted maximal effect.

SMILES	Pol kappa inh	Pol eta inh	L3MBTL1 block	POLI inh	Pol beta inh
CCCCOc1ccc(/C(O)=C2/C(=O)C(=O)N(CCCOC)C2c2ccncc2)cc1 (configuration not stated)	-13%	1%	3%	6%	1%
CC[C@H](C)[C@H](NC(=O)[C@H](CO)NC(=O)[C@H](CC(C)C)NC(=O)[C@@H]1CCCN1C(=O)[C@@H]1CCCN1C(=O)[C@H](CC(=O)O)NC(=O)[C@@H](N)CC(=O)O)C(=O)N[C@@H](CC(=O)O)C(=O)N[C@@H](CC(C)C)C(=O)N[C@H](C(=O)N[C@@H](Cc1ccccc1)C(=O)N[C@@H](Cc1cnc[nH]1)C(=O)N[C@@H](CC(C)C)C(=O)N[C@@H](CC(C)C)C(=O)N[C@@H](CCCNC(=N)N)C(=O)N[C@H](C(=O)N[C@@H](CC(C)C)C(=O)N[C@@H](CC(C)C)C(=O)N[C@@H](CCC(=O)O)C(=O)N[C@@H](CC(C)C)C(=O)N[C@@H](C)C(=O)N[C@@H](CCCNC(=N)N)C(=O)N[C@H](C(=O)N[C@@H](CCC(N)=O)C(=O)N[C@@H](CO)C(=O)N[C@@H](CCC(N)=O)C(=O)N[C@@H](CCCNC(=N)N)C(=O)N[C@@H](CCC(=O)O)C(=O)N[C@@H](CCCNC(=N)N)C(=O)N[C@@H](C)C(=O)N[C@@H](CCC(=O)O)C(=O)N[C@@H](CCC(N)=O)C(=O)N[C@@H](CC(N)=O)C(=O)N[C@@H](CCCNC(=N)N)C(=O)N[C@H](C(=O)N[C@H](C(=O)N[C@@H](Cc1ccccc1)C(=O)N[C@@H](CC(=O)O)C(=O)N[C@@H](CO)C(=O)N[C@H](C(N)=O)C(C)C)[C@@H](C)CC)[C@@H](C)CC)[C@@H](C)O)[C@@H](C)O)[C@@H](C)O	8%[60.1 µM]	nt	nt	nt	nt
COc1cc(OC)c(OC)cc1/C=N/NC(=O)c1cc(-c2cccn2C)n[nH]1	-14%	-7%	-25%	18%	-3%
O=C(N/N=C/C(Br)=C/c1ccccc1)c1ccncc1	-9%	4%	4%	-1%	-5%
Cc1ccc(NC(=O)Nc2nnc(-c3ccncc3)s2)cc1C	?	89µM*	-6%	22µM*	1%
Fc1ccccc1C(NCCc1ccc(Cl)cc1)c1nnc(-c2ccccc2)o1 (configuration not stated)	-17%	-16%	nt	10%	1%
CS(=O)(=O)c1ccc(C(=O)OCC(=O)NCc2cccs2)cc1[N+](=O)[O-]	-12%	45µM*	-3%	?	nt
COC(=O)[C@@H]1C[C@@]2(Br)c3ccccc3N(S(=O)(=O)c3ccccc3)[C@H]2N1C(=O)OC	-1%	-17%	nt	89µM*	nt
O=C(NCCCN1CCOCC1)c1cc(-c2ccc(F)cc2)nc2ccccc12	-17%	-9%	5%	-2%	nt
S=c1[nH]nc(-c2ccccn2)n1/N=C/c1ccc(-c2ccccc2Cl)o1	-15%	1%	nt	43%	22µM*
O=C(O)[C@@H](c1ccccc1)N1Cc2ccccc2C1=O	-12%	-3%	18µM*	?	5%
O=C(CSc1nc(O)cc(=O)[nH]1)Nc1ccc2c(c1)CCC2	79µM*	-17%	-3%	16µM*	?
O=C(N/N=C/c1ccco1)C1CC1	-17%	-9%	-7%	18%	14%
C=CS(=O)(=O)c1ccc(Oc2ccc(S(=O)(=O)C=C)cc2)cc1	-3%	?	-6%	10µM*	16%
O=C(O)c1ccc(C[n+]2c(-c3ccccc3)csc2Nc2ccccc2)cc1	-7%	?	-7%	-17%	24%
CC12CCC(C/C1=N\N=C1\NC(=O)/C(=C\c3ccc(Cl)cc3)S1)C2(C)C (configuration not stated)	-3%	50µM*	6%	4%	11%
Cc1cc(/C=C2\SC(=S)NC2=O)c(C)n1-c1ccccc1	?	50µM*	-1%	?	?
COc1cc(/C=N/Nc2ccc(C(=O)O)cc2)ccc1O	11%[60.1 µM]	22µM*	nt	?	25µM*
CC(C)C[C@H](NC(=O)[C@H](CO)NC(=O)[C@H](C)NC(=O)[C@H](CCCN=C(N)N)NC(=O)[C@H](CCCN=C(N)N)NC(=O)[C@@H](N)CC(C)C)C(=O)NCC(=O)O	10%[60.1 µM]	nt	nt	nt	nt
CCNc1ncc2nc(-c3ccc(F)cc3)c(=O)n(CCOC)c2n1	-8%[60.1 µM]	nt	nt	nt	nt
Cc1ccc2cc(/C=N/NC(=O)c3ccc(F)cc3)c(Cl)nc2c1	-4%	-2%	nt	82%	0%
Cn1cc(C(=O)NCCN2CCN(c3cccc(Cl)c3)CC2)c2c3ccccc3n(C)c2c1=O	?	?	nt	100µM*	19%
CN(C)C(=O)Nc1ccc(Oc2ccc(Cl)cc2)cc1	12%[60.1 µM]	nt	nt	nt	nt
CCc1nnc(N/N=C/c2cccs2)n1N	-10%	-11%	-14%	22µM*	34%
COC(=O)c1ccsc1NC(=O)c1cccc(OC)c1	-5%	-25%	44%	89µM*	-1%
SMILES	Pol kappa inh	Pol eta inh	L3MBTL1 block	POLI inh	Pol beta inh
O=C(NCc1ccc(F)cc1)C1CCN(C(=O)c2ccc(-n3ccc4ccccc43)s2)CC1	-44%	-22%	nt	?	-30%
O=C1OC2(c3cc(I)c(O)c(I)c3Oc3c2cc(I)c(O)c3I)c2c(Cl)c(Cl)c(Cl)c(Cl)c21	7.5µM*	nt	nt	nt	nt
Cc1c(C(=O)O)c(O)cc2c1C(=O)c1c(O)c([C@H]3O[C@H](CO)[C@@H](O)[C@H](O)[C@H]3O)c(O)c(O)c1C2=O	3.2µM*	nt	nt	79µM*	nt
CCc1ccc(OC(=O)/C=C/c2ccco2)cc1	?	-6%	-7%	?	35µM*
O=C(O)/C=C/c1ccc(O)c(O)c1	?	-17%	?	10%	?
CCOc1cc(/C=N/NC(N)=O)ccc1OC(=O)c1ccc(C)cc1	nt	nt	nt	nt	6%
CCc1ccccc1NC(=O)C(C)n1c(=O)cc(C)c2c(C)nn(-c3ccccc3)c21 (configuration not stated)	1%	-16%	nt	-6%	21%
Cc1nc(SCC(=O)NC(=O)NCc2ccco2)nc(C)c1C	-14%	-21%	-17%	?	18µM*
Cc1cc(C)n(-c2ccc(Oc3ccccc3)c(S(=O)(=O)O)c2)n1	-30%	50µM*	nt	23%	?
CN1CCN(Cc2cc(COCc3ccccc3)c3cccnc3c2O)CC1	-1%	-8%	14µM*	141%	17%
Cc1c(N2C(=O)/C(=C\C3CC=CCC3)SC2=S)c(=O)n(-c2ccccc2)n1C (configuration not stated)	-14%	-15%	nt	96%	-5%
CCc1nnc(N/N=C/c2ccc(O)c(OC)c2)n1N	-6%	3%	-3%[2.29 µM]	8.9µM*	18%
COc1ccc(-c2cc(=O)c3c(O)c(OC)c(O)cc3o2)cc1	-5%	-19%	3%	-9%	?
Clc1cccc(Cl)c1C1Nc2cccc3cccc(c23)N1	-39%	-4%	14µM*	35µM*	-59%
O=C(/C=C/c1ccc(Br)o1)Nc1nccs1	?	?	?	20µM*	?
COc1cccc(Cn2c(=O)n(CCc3ccccc3)c(=O)c3c2c2cc(OC)ccc2n3C)c1	-7%	-25%	nt	12%	3%
O=C1c2ccccc2NC(c2cccc(F)c2)N1Cc1ccccc1 (configuration not stated)	-14%	-8%	nt	27%	6%
CC(=O)c1ccc(NC(=O)c2ccc3snnc3c2)cc1	-14%	?	nt	?	25µM*
O=C(O)CN1C(=O)/C(=C\c2ccccc2OCc2ccc(Cl)cc2Cl)SC1=S	-32%	45µM*	?	?	20µM*
